Lmaj promast = inhibitors of Leishmania major promastigote growth. Leishmania major promastigotes, resazurin fluorescence viability. inhibition, % at 10 µM. 200,000 compounds, 9% hits. AID 1063; in the data active = inhibition above about 50%;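 also: promastigotes grown with compound for 44 hours at 28 °C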
CHOP inh = CHOP inhibition in unfolded protein response | CHO-K1 CHOP-promoter luciferase, tunicamycin-induced, 15-18 h | inhibition, % at 10 µM | 220,000 compounds, 3.8% hits;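 active = compounds that reduced the stress-induced luciferase reporter signal by more than about 70% of percent inhibition, limit read from the data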;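 also: 0% = tunicamycin plus vehicle and 100% = wells without tunicamycin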
RAM inhibit = yeast RAM network inhibition. S. cerevisiae dse1pr::URA3 reporter, 5-FOA growth OD615, 2 d; analog-sensitive cbk1-as2 kinase mutant strain. inhibition, % at 50 µM. 190,000 compounds, 1.8% hits;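 active = inhibition above a set limit, 3 SD over mean compound inhibition, cut at about 8.4% in these data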;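 also: 0% = DMSO-only wells with no growth and 100% = 10 µM 1-NA-PP1 full growth; inhibition rescues growth on 5-FOA so higher OD means more RAM inhibition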
WT yeast gro inh = growth inhibition of WT yeast, mitochondrial fusion screen; mitochondrial fusion phenotypic screen, WT strain; inhibition, % at 10 µM; 190,000 compounds, 2.1% hits; AID 1362; in the data active = inhibition above about 58%; tested in S. cerevisiae
Numbers without * were called inactive; nt = not tested or not shown. Rows were chosen to be rich in hits. Some 13% of all compounds tested hit in one or more screens of this group.

SMILES	Lmaj promast	CHOP inh	RAM inhibit	WT yeast gro inh
Cc1cc(C)nc(S/C=C/C(=O)c2ccc(F)cc2)n1	nt	-22.2	nt	nt
CCCn1c(SCC(=O)c2[nH]c(C)c(C(C)=O)c2C)n[nH]c1=O	nt	5.2	nt	nt
CC(C)N(Cc1nc(-c2ccccc2)no1)C(=O)COc1ccccc1	-0.5	34.9	0.6	-2.8
O=C(COC(=O)CCc1nc2ccccc2n1-c1ccccc1)Nc1ccc(N2CCCCC2)cc1	-2.8	28.5	0.2	-1.7
Cc1ccc(-c2nnn3c2nc(Cl)c2ccccc23)cc1	48.1	56.4	1.7	16.2
COc1ccc(-c2nn(CCC(=O)O)cc2/C=C/C(=O)O)cc1[N+](=O)[O-]	-7.9	3.8	-0.4	-6.4
O=C1C2C3C=CC(C3)C2C(=O)N1c1ccccc1OS(=O)(=O)c1ccccc1 (centres undefined)	62.9*	27.8	2.8	-8.8
CSc1cccc(CN2CCCC(CNC(=O)c3ccc(F)cc3)C2)c1 (centres undefined)	77.3*	16.1	-0.4	-7.5
COC(=O)c1nnn(-c2nonc2N)c1COc1ccc(C=O)cc1OC	1.6	8.7	2.2	3.3
Cc1ccc(CNc2ncnc3c2cnn3-c2ccccc2)cc1	-4.3	95.3*	2.8	-14.1
CCc1nc(SCC(=O)NCc2ccccc2)c2c(=O)n(C)c(=O)n(C)c2n1	-7.1	19.0	4.8	7.7
COc1ccc(Cl)cc1NC(=O)C1COc2ccccc2O1 (centres undefined)	22.5	11.4	6.0	52.2
COc1ccccc1OCC(=O)c1[nH]c(C)c(C(C)=O)c1C	-2.5	54.6	1.3	0.8
NC(N)=N/N=C/c1ccc(OCc2ccccc2)cc1	100.6*	-26.1	-0.7	19.4
O=C/C(=C\Nc1ccc(Cl)cn1)c1nc2cc(Cl)ccc2o1	-0.2	75.0*	3.0	11.6
O=C(COC(=O)c1cccc(C(F)(F)F)c1)NCc1ccccc1	2.8	5.4	2.8	-7.1
Cn1c(C(=O)N2CCN(c3ccccn3)CC2)cc2c(=O)n(C)c3ccccc3c21	nt	nt	nt	1.4
Cc1cccc(N=Nc2c(C)[nH]n(C(N)=S)c2=O)c1C	8.8	-70.2	5.0	71.8*
O=c1[nH]oc2cc(Cl)ccc12	nt	8.8	nt	nt
Oc1c(CN2CCc3ccccc3C2)cc(Cl)c2cccnc12	100.4*	nt	-1.7	45.0
CN(C)S(=O)(=O)c1cccc(NC(=O)COc2nc3ccccc3nc2N2CCOCC2)c1	55.6*	-2.5	0.3	-4.2
CC1CCCC(C)N1CC(O)COCC1COc2ccccc2O1 (centres undefined)	52.2*	-8.8	1.0	-14.7
Cc1cc(=O)oc2cc(OC(=O)c3cncc(Br)c3)ccc12	-1.3	27.6	0.4	6.2
COc1ccc(NC(=S)N(CCCN2CCCCC2)Cc2cccs2)cc1	83.2*	23.5	0.4	8.2
c1ccc(OCc2nc(-c3ccncc3)no2)cc1	-3.4	-5.2	-0.5	-9.6
SMILES	Lmaj promast	CHOP inh	RAM inhibit	WT yeast gro inh
CCOC(=O)C1CCN(Cc2cnc(Oc3ccc(C(C)(C)C)cc3)s2)CC1	90.8*	-2.7	-0.7	0.7
CCCNC(=O)COc1nc2ccccc2nc1N1CCOCC1	-1.4	-9.0	1.1	-5.2
O=C(C1CCCN(S(=O)(=O)c2ccccc2[N+](=O)[O-])C1)N1CCN(c2ccccc2)CC1 (centres undefined)	0.9	4.7	-0.1	8.7
CCc1nnc(NC(=O)[C@@H](NC(=O)c2cccc(S(=O)(=O)N(CC)CC)c2)C(C)C)s1	-10.7	82.5*	2.6	0.2
O=C(CSc1nnc(-c2ccco2)o1)c1ccc(O)cc1O	2.7	38.0	2.7	-1.3
COc1ccc(-c2cc(C(=O)c3c(N)n(C)c(=O)n(C)c3=O)c3ccccc3n2)cc1OC	-2.2	-11.9	1.6	18.8
O=C(CCCn1cnc([N+](=O)[O-])n1)Nc1ccc(F)c(Cl)c1	83.4*	-1.9	0.7	-4.2
O=c1[nH]c(=O)c2nc3c4ccccc4c4ccccc4c3nc2[nH]1	5.7	77.6*	8.0	-1.4
O=C1/C(=C/c2cccnc2)CCc2c1[nH]c1ccccc21	47.5	41.1	0.8	28.0
CCOC(=O)Cn1nnc2c(sc3nc4c(c(-c5ccc(Cl)cc5)c32)CCC4)c1=O	13.2	-28.0	4.6	36.7
Oc1c(I)cc(Cl)c2cccnc12	-3.6	85.0*	0.0	56.8
CC(C)OC(=O)c1c(NC(=O)CCn2nnc3ccccc32)sc2c1CCCC2	28.0	34.4	9.5*	-16.5
C=CCc1c(C)nc(SC)nc1Nc1ccc(C(C)=O)cc1	70.7*	-9.1	0.8	-1.1
COC(=O)c1c(NC(=O)c2nn(C)cc2Cl)sc2c1CCCC2	-3.5	74.2*	3.5	13.3
COc1ccccc1/C=C/C(=O)c1c2c(c(C)[nH]c1=O)CCCC2	77.3*	-1.0	1.2	-13.8
CC(C)(C)c1ccc(C(=O)NC(=S)NCc2cccnc2)cc1	11.8	36.1	-0.7	53.4
C=CCn1cc(C(=O)OCC)c(=O)c2ccc(F)cc21	2.0	13.0	1.0	1.5
O=C1CCCC(O)=C1C=NCc1ccccc1	-1.6	3.5	0.1	0.3
C/C(=N\NC(=O)c1sccc1-n1cccc1)c1cccs1	6.0	16.1	1.7	-22.1
CC1CCN(C(=O)c2ccc(SCc3ccccc3F)c([N+](=O)[O-])c2)CC1	69.3*	42.4	-0.1	31.0
CCN(CC)S(=O)(=O)c1cccc(C(=O)OCC(=O)NC(C)c2ccccc2)c1 (centres undefined)	1.8	5.5	0.9	4.8
O=C(CCn1c(=O)c2ccccc2n(CC(=O)NC2CCCC2)c1=O)NCc1ccco1	100.0*	-0.4	1.9	-2.6
Clc1ccccc1OCCCCN1CCCC1	96.4*	-12.2	0.5	-1.8
COc1ccc(Cn2c(O)c(C=Nc3ccc(O)cc3)c3ccccc3c2=O)cc1	94.1*	85.4*	8.0	64.5*
CC(/C=C/C=C/c1ccccc1)=N/NC(=O)CNc1ccccc1C	-3.1	-15.5	6.7	1.3
SMILES	Lmaj promast	CHOP inh	RAM inhibit	WT yeast gro inh
Oc1ccc(Br)cc1-c1cc(-c2ccccc2)n[nH]1	24.3	-5.1	8.2	60.0
Nc1nc(N)nc(-c2ccc(Cl)cc2)n1	1.1	16.4	-0.1	9.1
CCCCOc1ccc(C(=O)Nc2ccc(SC(F)F)cc2)cc1OC	70.8*	39.7	8.2	-20.8
CC(OC(=O)c1cccc(N2C(=O)c3ccccc3C2=O)c1)C(=O)Nc1ccc(N(C)C)cc1 (centres undefined)	55.7*	-3.9	2.0	12.8
O=C(N/N=C/c1ccncc1)c1cccc(S(=O)(=O)Nc2ccc(Cl)cc2)c1	nt	-25.3	nt	nt
C=CCn1c(SCC(=O)Nc2sccc2C(N)=O)nc2sc(CC)cc2c1=O	2.3	50.8	8.5*	2.1
CCOC(=O)c1cnc(SCC(=O)Nc2cc(OC)cc(OC)c2)nc1N	3.1	76.1*	2.9	-12.2
CC(/C=N/NC(=O)c1nn(C)c(C)c1Br)=C\c1ccccc1	-4.5	17.1	-0.2	-11.2
NC(=O)c1ccc(N2CCCCC2)c(N2C(=O)C3CC=CCC3C2=O)c1 (centres undefined)	-3.1	14.5	0.5	84.5*

Screening results: PubChem BioAssay, several laboratories
